From PubChem BioAssay (EPA / NIEHS)
The source made the active and inactive calls. Rule for the calls: active = hit-call score of the fitted dose curve at least 0.9, where 1 is the maximum; inactive = score below 0.9.

Read-out: Tumor necrosis factor receptor superfamily member 6 (Homo sapiens) (UniProt P25445)
Test: LTEA_HepaRG_FAS: Life Technologies and Expression Analysis (LTEA) Assay for Fas cell surface death receptor (FAS) using HepaRG (AID 2283447)
Details: mRNA level, 48 h; actives raise or lower the signal
How it was run: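 Differentiated HepaRG cells in serum-free induction medium were exposed 48 h to 8 half-log concentrations up to 100 uM in 0.5% DMSO, in duplicate. FAS mRNA was measured by qRT-PCR normalised to ACTB, GAPDH and POLR2A; bidirectional fit versus DMSO.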

Fatty acid synthase (Homo sapiens), sequence (P49327 whole entry, looked up): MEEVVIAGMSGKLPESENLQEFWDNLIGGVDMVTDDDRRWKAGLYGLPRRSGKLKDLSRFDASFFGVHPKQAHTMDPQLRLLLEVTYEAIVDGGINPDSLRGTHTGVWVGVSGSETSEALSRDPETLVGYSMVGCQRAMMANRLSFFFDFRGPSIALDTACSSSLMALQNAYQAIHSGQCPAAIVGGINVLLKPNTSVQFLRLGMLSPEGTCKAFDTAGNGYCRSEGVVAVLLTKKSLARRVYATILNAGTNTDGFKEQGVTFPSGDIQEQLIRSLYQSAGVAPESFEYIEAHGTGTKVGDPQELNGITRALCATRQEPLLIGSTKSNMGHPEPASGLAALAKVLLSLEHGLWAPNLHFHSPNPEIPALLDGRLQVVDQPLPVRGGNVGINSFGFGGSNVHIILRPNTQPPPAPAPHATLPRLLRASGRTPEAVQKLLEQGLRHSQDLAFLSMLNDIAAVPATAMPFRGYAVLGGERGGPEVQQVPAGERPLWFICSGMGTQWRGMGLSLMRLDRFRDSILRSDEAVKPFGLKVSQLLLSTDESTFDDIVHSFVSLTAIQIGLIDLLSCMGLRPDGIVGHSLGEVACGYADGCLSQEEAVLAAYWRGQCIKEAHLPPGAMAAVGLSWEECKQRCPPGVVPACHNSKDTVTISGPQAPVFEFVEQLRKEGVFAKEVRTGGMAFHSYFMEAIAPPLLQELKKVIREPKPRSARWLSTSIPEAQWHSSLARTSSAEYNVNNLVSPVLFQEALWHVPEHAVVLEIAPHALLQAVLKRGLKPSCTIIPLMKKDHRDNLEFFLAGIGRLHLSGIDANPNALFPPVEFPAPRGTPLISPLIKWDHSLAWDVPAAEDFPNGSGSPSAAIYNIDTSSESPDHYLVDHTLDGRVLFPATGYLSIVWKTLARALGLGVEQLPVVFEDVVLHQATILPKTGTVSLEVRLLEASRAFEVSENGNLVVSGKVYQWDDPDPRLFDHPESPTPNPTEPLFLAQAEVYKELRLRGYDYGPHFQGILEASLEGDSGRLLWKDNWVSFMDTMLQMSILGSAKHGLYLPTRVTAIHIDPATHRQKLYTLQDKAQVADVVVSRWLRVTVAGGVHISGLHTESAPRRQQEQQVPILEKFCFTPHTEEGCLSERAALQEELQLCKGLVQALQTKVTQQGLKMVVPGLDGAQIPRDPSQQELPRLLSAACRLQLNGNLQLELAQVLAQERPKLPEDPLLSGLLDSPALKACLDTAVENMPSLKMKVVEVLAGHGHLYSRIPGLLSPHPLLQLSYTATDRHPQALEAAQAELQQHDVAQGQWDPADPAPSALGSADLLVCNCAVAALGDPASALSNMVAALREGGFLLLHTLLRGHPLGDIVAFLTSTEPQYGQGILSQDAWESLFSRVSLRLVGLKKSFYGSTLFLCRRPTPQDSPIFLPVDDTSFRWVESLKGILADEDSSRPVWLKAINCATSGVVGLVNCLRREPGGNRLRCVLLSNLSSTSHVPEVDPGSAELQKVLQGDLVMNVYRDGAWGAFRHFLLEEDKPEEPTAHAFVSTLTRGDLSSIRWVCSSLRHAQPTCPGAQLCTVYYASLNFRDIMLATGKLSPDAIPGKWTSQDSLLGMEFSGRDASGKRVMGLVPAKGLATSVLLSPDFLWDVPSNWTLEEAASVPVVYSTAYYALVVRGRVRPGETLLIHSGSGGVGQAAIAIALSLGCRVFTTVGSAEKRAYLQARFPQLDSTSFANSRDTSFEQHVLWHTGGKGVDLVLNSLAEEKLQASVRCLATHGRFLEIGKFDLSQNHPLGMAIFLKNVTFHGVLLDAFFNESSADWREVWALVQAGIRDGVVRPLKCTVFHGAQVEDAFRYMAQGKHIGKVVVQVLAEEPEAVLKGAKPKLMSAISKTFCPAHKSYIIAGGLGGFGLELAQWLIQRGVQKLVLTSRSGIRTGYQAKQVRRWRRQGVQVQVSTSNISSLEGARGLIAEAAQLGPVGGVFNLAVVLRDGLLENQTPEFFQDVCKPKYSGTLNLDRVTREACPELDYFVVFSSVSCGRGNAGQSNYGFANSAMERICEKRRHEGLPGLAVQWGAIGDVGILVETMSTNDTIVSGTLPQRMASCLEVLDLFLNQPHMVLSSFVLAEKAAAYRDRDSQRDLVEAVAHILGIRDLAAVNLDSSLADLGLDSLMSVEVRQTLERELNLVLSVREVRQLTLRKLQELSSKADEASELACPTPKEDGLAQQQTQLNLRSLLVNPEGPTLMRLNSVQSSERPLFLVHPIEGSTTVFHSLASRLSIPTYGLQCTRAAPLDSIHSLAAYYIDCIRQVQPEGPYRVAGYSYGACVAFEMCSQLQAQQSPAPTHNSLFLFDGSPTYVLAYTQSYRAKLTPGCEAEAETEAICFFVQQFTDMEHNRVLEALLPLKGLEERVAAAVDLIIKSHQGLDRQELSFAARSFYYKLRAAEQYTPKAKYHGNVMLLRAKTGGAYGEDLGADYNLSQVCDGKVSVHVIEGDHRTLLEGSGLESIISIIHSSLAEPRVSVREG

| SMILES | outcome |
| --- | --- |
| CN(C)CCCN1c2ccccc2Sc2ccc(Cl)cc21 | inactive |
| O=C1O[C@H]([C@H](O)CO)C(O)=C1O | inactive |
| CN(C)CCCN(C)CCCN(C)C | inactive |
| CO[C@@H]1COCC[C@@H]1N[C@@H]1CC[C@@](C(=O)N2CCc3ncc(C(F)(F)F)cc3C2)(C(C)C)C1 | inactive |
| CC(=O)O | inactive |
| CCCCC(CC)COC(=O)CCCCCCCC(=O)OCC(CC)CCCC (centres undefined) | inactive |
| NC=O | inactive |
| O=C(O)c1[nH]n(-c2ccc(S(=O)(=O)O)cc2)c(=O)c1N=Nc1ccc(S(=O)(=O)O)cc1 | inactive |

Read-out: Fatty acid synthase (Homo sapiens) (UniProt P49327)
Test: LTEA_HepaRG_FASN: Life Technologies and Expression Analysis (LTEA) Assay for Fatty Acid Synthase (FASN) using HepaRG (AID 2283448);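 for AC50: differentiated human HepaRG liver cells in serum-free induction medium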
Details: mRNA level, 48 h; actives raise or lower the signal
How it was run: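 Cells were plated, cultured 48 h, switched to serum-free induction medium, then dosed in duplicate (max 100 uM, half-log dilutions, 0.5% DMSO) for 48 h. RNA was then isolated and FASN quantified by qRT-PCR.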

| SMILES | outcome | AC50 |
| --- | --- | --- |
| Cc1occc(=O)c1O | inactive |  |
| O=C(N[C@@H](c1ccccc1)[C@@H]1CCCCN1)c1cccc(C(F)(F)F)c1Cl |  | 85 µM (active) |
| C#CC(O)C(CC)CCCC (centres undefined) | inactive |  |
| COC(=O)CCC(=O)OC | inactive |  |
| O=C(O)c1cccnc1 | inactive |  |
| CCCC(=O)O | inactive |  |
| CCc1cc(C2=C(C(=O)O)N(c3ccccc3C(F)(F)F)S(=O)(=O)c3ccccc32)cc2c1OCO2 | inactive |  |
| CCOCCOCCO | inactive |  |
| CS(=O)(=O)c1ccc([C@@H](C[C@H]2CCC(=O)C2)C(=O)Nc2cnccn2)cc1Cl | inactive |  |
| CN(C)CCCN1c2ccccc2Sc2ccc(Cl)cc21 |  | 12.5 µM (active) |
| O=C1O[C@H]([C@H](O)CO)C(O)=C1O | inactive |  |
| CN(C)CCCN(C)CCCN(C)C | inactive |  |

Read-out: Cyclin D2 (CCND2), CCND2 (gene 894)
Test: LTEA_HepaRG_CCND2: Life Technologies and Expression Analysis (LTEA) Assay for Cyclin D2 (CCND2) using HepaRG (AID 2283449);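 note: CCND2 transcript measured by TaqMan qRT-PCR and normalised to three housekeeping genes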
Details: mRNA level, 48 h; actives raise or lower the signal
How it was run: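 HepaRG, 48 h dosing, 8-pt half-log curve from 100 uM, 0.5% DMSO; duplicate wells. Readout: CCND2 transcript by microfluidic qRT-PCR, housekeeping-normalised; bidirectional fit vs DMSO baseline.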

| SMILES | outcome | AC50 |
| --- | --- | --- |
| Cc1occc(=O)c1O | inactive |  |
| CC(=O)OC1CC(C)OC(C)O1 (centres undefined) | inactive |  |
| CCCC[C@H]1CN(CC2CCOCC2)C(=O)OC12CCN(C1(C)CCN(C(=O)c3c(C)ncnc3C)CC1)CC2 | inactive |  |
| O=C(N[C@@H](c1ccccc1)[C@@H]1CCCCN1)c1cccc(C(F)(F)F)c1Cl | inactive |  |
| CC(C)NCC(O)c1ccc(O)c(O)c1 (centres undefined) | inactive |  |
| C#CC(O)C(CC)CCCC (centres undefined) | inactive |  |
| CC(COCC(C)OC(=O)c1ccccc1)OC(=O)c1ccccc1 (centres undefined) | inactive |  |
| NC1CCCCC1 | inactive |  |
| O=C(O)CC(O)(CC(=O)O)C(=O)O | inactive |  |
| CCCC(=O)O | inactive |  |
| CCc1cc(C2=C(C(=O)O)N(c3ccccc3C(F)(F)F)S(=O)(=O)c3ccccc32)cc2c1OCO2 | inactive |  |
| COC(=O)[C@H]1[C@H]2C[C@@H]3c4[nH]c5cc(OC)ccc5c4CCN3C[C@H]2C[C@@H](OC(=O)c2cc(OC)c(OC)c(OC)c2)[C@@H]1OC |  | 14.9 µM (active) |
| CCOCCOCCO | inactive |  |
| CS(=O)(=O)c1ccc([C@@H](C[C@H]2CCC(=O)C2)C(=O)Nc2cnccn2)cc1Cl |  | 2.19 µM (active) |
| OCC(CO)n1cnc(-c2ccc(F)cc2)c1-c1ccnc(Oc2ccccc2)n1 | inactive |  |
| CC(C)(C)c1ccccc1 | inactive |  |
| Cc1ccc(-c2cc(C(F)(F)F)nn2-c2ccc(S(N)(=O)=O)cc2)cc1 | inactive |  |
| CN(C)CCCN1c2ccccc2Sc2ccc(Cl)cc21 | inactive |  |
| O=C1O[C@H]([C@H](O)CO)C(O)=C1O | inactive |  |
| CO[C@@H]1COCC[C@@H]1N[C@@H]1CC[C@@](C(=O)N2CCc3ncc(C(F)(F)F)cc3C2)(C(C)C)C1 | inactive |  |
| CC(=O)O | inactive |  |
| CCCCC(CC)COC(=O)CCCCCCCC(=O)OCC(CC)CCCC (centres undefined) | inactive |  |
| NC=O | inactive |  |
| O=C(O)c1[nH]n(-c2ccc(S(=O)(=O)O)cc2)c(=O)c1N=Nc1ccc(S(=O)(=O)O)cc1 | inactive |  |
